Results on 27 compounds are retold here after the supplement of paper PMC8866396.

One experiment concerns IL-6-GFP PC-9GR. The experiment in a line: cell viability (CCK-8 OD) relative to DMSO control (fraction of control); higher = more viable cells. The note with it: compound concentration: 10 uM; treatment time: 48 h. The gist of the method: (§1)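 Compounds from a purchased library of 510 were each tested at a final 10 μM for 48 h on PC-9 and PC-9GR lung cancer cells plated at 3000 cells/well in 96-well plates. These cells overexpressed IL-6-GFP from a lentiviral construct. Viability came from CCK-8 absorbance, given as the optical density of each well over that of the vehicle control well, across independent replicates numbering two.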

The subject of a further experiment is IL-6-GFP PC-9. Described as above. The note with it: compound concentration: 10 uM; treatment time: 48 h. The gist of the method:
as §1

± gives the standard deviation of the averaged measurements.

`CCC(=O)OC1(C(=O)CCl)C(C)CC2C3CC(F)C4=CC(=O)C=CC4(C)C3(F)C(O)CC21C` (centres undefined) [Halobetasol Propionate]: the figures for the cell viability in the experiment on IL-6-GFP PC-9GR and in the experiment on IL-6-GFP PC-9 were 0.859 ± 0.011 and 1.05 ± 0.29, respectively.
Take `CCCS(=O)(=O)Nc1ccc(F)c(C(=O)c2c[nH]c3ncc(-c4ccc(Cl)cc4)cc23)c1F` [Vemurafenib (PLX4032, RG7204)]: the cell viability in the experiment with IL-6-GFP PC-9GR was 1.06 ± 0.1; in the experiment on IL-6-GFP PC-9, 1.05 ± 0.15.
As to `CCOc1ccc(NC(C)=O)cc1` [Phenacetin], the cell viability came out at 1.24 ± 0.33 in the experiment on IL-6-GFP PC-9GR and 1.09 ± 0.054 with IL-6-GFP PC-9.
`CC1CCN(C(=O)CC#N)CC1N(C)c1ncnc2[nH]ccc12.O=C(O)CC(O)(CC(=O)O)C(=O)O` (centres undefined): the cell viability in the experiment with IL-6-GFP PC-9GR is 1.2 ± 0.23; in the experiment with IL-6-GFP PC-9 it was 1.26 ± 0.04.
The like results for `Nc1ncn(C2OC(CO)C(O)C2O)c(=O)n1` (centres undefined) [Azacitidine] were, in that order, 1.04 ± 0.077 and 0.895 ± 0.15.
`O=C(O)c1cc(O)c(O)c(O)c1` [Gallic acid]: the cell viability stood at 0.792 ± 0.22 in the experiment with IL-6-GFP PC-9GR and 0.369 ± 0.14 in the experiment with IL-6-GFP PC-9.
Take `CC(C)Cc1ccc(C(C)C(=O)OCc2ccccn2)cc1` (centres undefined) [Ibuprofen piconol]: the cell viability with IL-6-GFP PC-9GR is 1.43 ± 0.54; in the experiment with IL-6-GFP PC-9, 1.17 ± 0.096.
Turning to `C#Cc1cccc(Nc2ncnc3cc(OCCOC)c(OCCOC)cc23)c1.Cl` [Erlotinib HCl (OSI-744)], the cell viability in the experiment with IL-6-GFP PC-9GR is 0.817 ± 0.21; in the experiment with IL-6-GFP PC-9 it was 0.388 ± 0.33.
In the same order, the values of `CC(=O)Nc1ccccc1` [Acetanilide] are 1.31 ± 0.19 and 1.24 ± 0.12.
In the same order, the values of `O=C([O-])Cc1ccccc1Nc1c(Cl)cccc1Cl.[K+]` [Diclofenac Potassium] are 1.25 ± 0.21 and 1.13 ± 0.18.
For the compound `CN(C)c1cc(CNCC(C)(C)C)c(O)c2c1CC1CC3C(N(C)C)C(O)=C(C(N)=O)C(=O)C3(O)C(O)=C1C2=O.Cc1ccc(S(=O)(=O)O)cc1` (centres undefined) [Omadacycline tosylate], the figures for the cell viability with IL-6-GFP PC-9GR and in the experiment with IL-6-GFP PC-9 were 1.02 ± 0.039 and 1.3 ± 0.11, respectively.
Regarding `CCC(C)n1ncn(-c2ccc(N3CCN(c4ccc(OCC5COC(Cn6cncn6)(c6ccc(Cl)cc6Cl)O5)cc4)CC3)cc2)c1=O` (centres undefined) [Itraconazole], the cell viability worked out at 0.797 ± 0.19 with IL-6-GFP PC-9GR and 0.269 ± 0.17 in the experiment with IL-6-GFP PC-9.
As to `CC(NCc1ccc(OCc2cccc(F)c2)cc1)C(N)=O.CS(=O)(=O)O` (centres undefined) [Safinamide Mesylate], the cell viability with IL-6-GFP PC-9GR came to 1.27 ± 0.017; in the experiment with IL-6-GFP PC-9 it was 0.749 ± 0.14.
For the compound `CC(C(=O)[O-])c1cccc(Oc2ccccc2)c1.CC(C(=O)[O-])c1cccc(Oc2ccccc2)c1.[Ca+2]` (centres undefined) [Fenoprofen Calcium], the cell viability in the experiment with IL-6-GFP PC-9GR was 1.26 ± 0.064; in the experiment on IL-6-GFP PC-9, 0.938 ± 0.013.
In the same order, the values of `CN(C)C(=O)c1cc2cnc(Nc3ccc(N4CCNCC4)cn3)nc2n1C1CCCC1` [Ribociclib (LEE011)] are 1.29 ± 0.4 and 1.01 ± 0.029.
On to `CC(=O)OC1(C(C)=O)CCC2C3C=C(C)C4=CC(=O)CCC4(C)C3CCC21C` (centres undefined) [Megestrol Acetate], for which the cell viability in the experiment on IL-6-GFP PC-9GR stood at 1.22 ± 0.09; with IL-6-GFP PC-9, 1.13 ± 0.1.
`CCC1(O)C(=O)OCc2c1cc1n(c2=O)Cc2cc3c(CN(C)C)c(O)ccc3nc2-1` (centres undefined) [Topotecan]: the results for the cell viability in the experiment on IL-6-GFP PC-9GR and with IL-6-GFP PC-9 were 0.333 ± 0.19 and 0.3428 ± 0.0013, respectively.
As to `Nc1nc(F)nc2c1ncn2C1OC(COP(=O)(O)O)C(O)C1O` (centres undefined) [Fludarabine Phosphate], the cell viability amounted to 0.174 ± 0.083 in the experiment on IL-6-GFP PC-9GR and 0.206 ± 0.052 in the experiment on IL-6-GFP PC-9.
Regarding `O=C(O)CCCN1CCC(OC(c2ccc(Cl)cc2)c2ccccn2)CC1` (centres undefined) [Bepotastine], the figures for the cell viability in the experiment with IL-6-GFP PC-9GR and in the experiment with IL-6-GFP PC-9 were 0.797 ± 0.031 and 1.06 ± 0.18, respectively.
For `OCC1OC(OCC2OC(O)C(O)C(OC3OC(CO)C(O)C(OC4OC(CO)C(O)C(OC5OC(COC6OC(CO)C(O)C(O)C6O)C(O)C(OC6OC(CO)C(O)C(O)C6O)C5O)C4O)C3O)C2O)C(O)C(O)C1O` (centres undefined) [Lentinan], the cell viability with IL-6-GFP PC-9GR came to 0.121 ± 0.32; with IL-6-GFP PC-9, 1.276 ± 0.0043.
`Nc1ccccc1NC(=O)c1ccc(CNC(=O)OCc2cccnc2)cc1` [Entinostat (MS-275)]: the cell viability in the experiment with IL-6-GFP PC-9GR was found to be 0.59 ± 0.036; with IL-6-GFP PC-9, 0.465 ± 0.028.
As for `CC(C(=O)O)c1ccc(C(=O)c2ccccc2)s1` (centres undefined) [Tiaprofenic acid], the cell viability with IL-6-GFP PC-9GR was 0.905 ± 0.037; in the experiment on IL-6-GFP PC-9, 1.04 ± 0.17.
Take `CNC(=O)c1c(C)oc2cc(Oc3ncnc4cc(OC)c(OC)cc34)ccc12` [Fruquintinib]: the results for the cell viability in the experiment with IL-6-GFP PC-9GR and with IL-6-GFP PC-9 were 1.04 ± 0.12 and 1.12 ± 0.08, respectively.
For `CC1CC2C3CC(F)C4=CC(=O)C=CC4(C)C3(F)C(O)CC2(C)C1(OC(=O)c1ccco1)C(=O)SCF` (centres undefined) [fluticasone furoate], the cell viability in the experiment on IL-6-GFP PC-9GR is 0.711 ± 0.089; with IL-6-GFP PC-9, 0.961 ± 0.27.
With `C=C1CCC2C(C)(CO)C(O)CCC2(C)C1C/C=C1\C=COC1=O` (centres undefined) [Dehydroandrographolide], the cell viability in the experiment with IL-6-GFP PC-9GR worked out at 1.17 ± 0.35; in the experiment on IL-6-GFP PC-9, 1.24 ± 0.12.
Take `COc1cc(CNC(=O)CCCC/C=C\C(C)C)ccc1O` [Zucapsaicin]: the cell viability in the experiment on IL-6-GFP PC-9GR is 0.332 ± 0.62; with IL-6-GFP PC-9, 1.22 ± 0.092.
In the same order, the values of `CN1CCC(=C2c3ccccc3CCc3cccnc32)CC1.O=C(O)/C=C\C(=O)O.O=C(O)/C=C\C(=O)O` [Azatadine dimaleate] are 0.981 ± 0.12 and 0.513 ± 0.013.
